Hits are enriched below; roughly 18% of the tested compounds scored in any of these assays.
TDP1 block = inhibitors of human tyrosyl-DNA phosphodiesterase TDP1; recombinant TDP1, AlphaScreen DNA substrate cleavage; Potency, µM (titrated, usually from 130 µM), hits mostly inhibitors; 350,000 tested, 0.28% active; also: nearly all actives have a fitted effect of over 40% in size
Target sequence (Q9NUW8 whole entry, looked up): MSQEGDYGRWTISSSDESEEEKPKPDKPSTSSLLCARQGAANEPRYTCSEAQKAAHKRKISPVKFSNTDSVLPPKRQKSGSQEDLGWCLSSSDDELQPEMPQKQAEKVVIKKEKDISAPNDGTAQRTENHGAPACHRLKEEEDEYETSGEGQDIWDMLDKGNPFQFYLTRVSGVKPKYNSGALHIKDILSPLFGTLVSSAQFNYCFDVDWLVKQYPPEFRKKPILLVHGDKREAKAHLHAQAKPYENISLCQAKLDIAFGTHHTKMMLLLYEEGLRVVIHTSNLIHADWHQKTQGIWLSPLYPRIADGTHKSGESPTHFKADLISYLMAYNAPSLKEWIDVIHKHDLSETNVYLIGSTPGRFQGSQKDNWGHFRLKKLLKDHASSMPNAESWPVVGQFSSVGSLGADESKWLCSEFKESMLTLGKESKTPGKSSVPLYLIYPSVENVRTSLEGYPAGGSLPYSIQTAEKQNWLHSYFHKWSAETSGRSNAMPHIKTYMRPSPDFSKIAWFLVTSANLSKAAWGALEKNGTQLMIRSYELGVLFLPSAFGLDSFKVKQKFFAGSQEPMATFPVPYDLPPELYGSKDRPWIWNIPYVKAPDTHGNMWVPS
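Here, a 5' biotin and 3' phosphotyrosine-FITC DNA oligonucleotide reports Tdp1 activity: intact substrate bridges AlphaScreen beads, while cleavage leaves a 3' phosphate and drops signal. All incubations at room temperature.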
IL-1B inflam inh = blocks inflammasome-driven IL-1 beta release; THP-1 LPS/ATP IL-1B secretion, AlphaLISA, 16 h; active compounds read low; activity change, % at 57.5 µM; 360,000 tested, 4.7% active; in the data active = activity change below about -50%; inconclusive = mostly about -30% to -49%
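Secreted IL-1B measured by AlphaLISA bead assay after 16 h compound exposure of THP-1 cells; compounds (final up to 57.5 uM) added 1 h before LPS (250 ng/mL) and ATP (1.25 mM) stimulation; lower signal means less secretion.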
TDP1 cell noCPT = qHTS for Inhibitors of human tyrosyl-DNA phosphodiesterase 1 (TDP1): qHTS in cells in absence of CPT | DT40 Tdp1-/- hTDP1 cells, no CPT, ATP luminescence, 48 h | Potency, µM (doses to about 46.2 µM), usual class: inhibitors | 420,000 tested, 15% active | AID 686978, 2013; also: nearly all actives have a fitted effect of over 55% in size
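Chicken DT40 Tdp1-/- cells stably complemented with human TDP1 were seeded at 400 cells/well with DMSO in place of 20 nM camptothecin. After compound pinning, cells grew at least 48 hr at 37 °C; viability read by CellTiter-Glo luminescence.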
TGFb SMAD3 inh = blocks TGF-b signaling; 410,000 tested, 1.2% active; AID 588855; HepG2 CAGA-GFP TGF-b/SMAD3 reporter, GFP fluorescence, 18 h; TGF-beta stimulated, 500 pg/mL final; Potency, µM (top dose mostly 46.1 µM), most hits filed as inhibitors; also: nearly all actives have a fitted effect of over 65% in size
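Cell-based qHTS in HEPG2 carrying a CAGA-GFP Smad reporter; compounds added before 500 pg/mL final TGF-beta, 18 h incubation at 37 degrees C, GFP fluorescence quantified per cell by imaging cytometry.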
DT40 TDP1 CPT = growth inhibition of DT40 Tdp1-/-;hTDP1 cells with camptothecin (screen for TDP1 inhibitors) | chicken DT40 Tdp1-/-;hTDP1 cells + 20 nM CPT, ATP luminescence, 48 h | Potency, µM (series often up to 46.2 µM), most hits filed as inhibitors | 420,000 tested, 12% active; also: nearly all actives have a fitted effect of over 55% in size
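Chicken DT40 Tdp1-/- cells complemented with human TDP1, 400 cells/well, exposed to compounds plus 20 nM camptothecin for at least 48 h at 37 C; viability read as ATP content by CellTiter-Glo luminescence.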
HepG2 tox = counter-screen for TGF-b inhibitors: cytotoxicity in HepG2 cells; HepG2 CAGA-GFP viability, ATP luminescence, 18 h; 410,000 tested, 0.76% active; AID 588856; Potency, µM (doses to about 46.1 µM), hits mostly cytotoxic
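HepG2 CAGA-GFP cells (1000/well, DMEM with 1% FBS) received compound, then TGF-beta at 500 pg/mL final, and were incubated 18 hours at 37 degrees C. Viability was read by CellTiter-Glo luminescence. Media-only wells were set as complete cell-killing and DMSO as no toxicity.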
A number is an active result; 0 = inactive; ? = inconclusive; - = no result given; [ ] = another dose, or the depositor's remark. Unless noted, calls follow the shape of the dose curve; as a rule, active = well fitted curve in the direction sought with a large enough effect; inconclusive = small, poorly fitted or top-dose-only effect, or another doubt; inactive = no such curve, though single readings can be large; an effect the other way counts as inactive or inconclusive.

SMILES	TDP1 block	IL-1B inflam inh	TDP1 cell noCPT	TGFb SMAD3 inh	DT40 TDP1 CPT	HepG2 tox
CC(Sc1nc(-c2ccccc2)c(C#N)c(=O)[nH]1)C(=O)Nc1ccc(F)cc1 (configuration not stated)	0	-	0	0	0	0
CC(C)(C)OC(=O)[C@H](CCCCN)NC(=O)c1nc[nH]c1C(=O)N[C@@H](CCCCN)C(=O)OC(C)(C)C	0	0	0	0	0	0
CC(=O)N1c2ccc(S(=O)(=O)NCCC(=O)Nc3ncccc3C)cc2CC1C (configuration not stated)	0	0	0	0	0	0
CC(c1ccco1)N(C(=O)c1ccccc1F)c1ccccn1 (configuration not stated)	0	0	0	0	0	0
COc1ccc(CCNC(=S)Nc2cc(C)ccc2C)cc1	0	0	?	0	?	0
CCc1nc2ccccc2n1Cc1ccc(OC)c(OC)c1	0	0	?	0	?	0
COc1ccccc1-c1csc(C(C)(NC(C)=O)c2ccccc2)n1 (configuration not stated)	-	0	?	0	16µM	0
CCCCC1=CC2=CC(=O)C(C)(OC(=O)CC)C(=O)C2=CN1c1ccc(OC)cc1 (configuration not stated)	0[12.3 µM]	0	?	?	26µM	0
COc1ccccc1CNC(=O)c1c(-c2ccccc2Cl)noc1C	0	0	?	0	?	0
COc1cccc(N2CCN(C(=O)CC(C)(C)CC3=NS(=O)(=O)c4ccccc4N3)CC2)c1	0	0	4.6µM	0	15µM	0
Cc1cccc(C)c1NC(=O)CN(C)C(=O)Cn1c(=O)cnc2ccccc21	0	0	0	0	0	0
CCCC[C@@H]1C[C@H]1C(NC(=O)c1cccs1)c1ccc(C(F)(F)F)cc1 (some centres not stated)	0	-	-	-	-	-
CCOC(=O)c1c(S(=O)(=O)Nc2cccc(-c3ccno3)c2)c(C)n(C)c1C	0	0	0	0	0	0
COc1ccc(C2N(c3ccc(Cl)cc3)N=C(C(C)=O)N(C)N2C(C)=O)cc1 (configuration not stated)	0	-58	?	?	0	0
Cc1ccccc1NC(=O)CSc1cn(CC(=O)N(C(C)C)C(C)C)c2ccccc12	0	-	15µM	0	?	0
O=[N+]([O-])c1ccc(/C=C2\C=C(C(O)c3ccc([N+](=O)[O-])cc3)c3ccccc32)cc1 (configuration not stated)	-	-	4.47µM	7.08µM	6.31µM	0
CCN1C(=O)c2ccccc2Sc2ccc(C(=O)NCCN3CCOCC3)cc21	0	0	0	0	0	0
O=C(Nc1ccnn1C1CCN(C(=O)CCc2ccc(F)cc2)CC1)C1CCOC1 (configuration not stated)	0	0	0	?	0	0
COc1ccc(NS(=O)(=O)c2cccc(C(=O)NCC(c3ccco3)N3CCCC3)c2)cc1 (configuration not stated)	0[0.505 µM]	0	0	0	0	0
COc1cccc(/C=N/NC(=O)CSc2cccc3cccnc23)c1	-	0	12µM	?	?	0
O=C(N/N=C/c1cccnc1)c1cc(-c2ccccc2Cl)nc2ccccc12	0	0	4.6µM	0	?	0
COc1cccc(NC(=O)C2CCCN(S(=O)(=O)c3c(C)nn(C)c3C)C2)c1 (configuration not stated)	0	-	15µM	0	?	0
CCOc1ccccc1CN1CCN(Cc2c[nH]c3ccccc23)CC1CCO (configuration not stated)	-	0	16µM	0	9.2µM	0
O=C(COC(=O)c1ccc(Cl)nc1)NC1CCCc2ccccc21 (configuration not stated)	0	0	0	0	0	0
N#Cc1cccc(-c2cncnc2NCc2cccs2)c1	-	-	0	-	0	-
SMILES	TDP1 block	IL-1B inflam inh	TDP1 cell noCPT	TGFb SMAD3 inh	DT40 TDP1 CPT	HepG2 tox
NC(=S)Cc1ccc(Cl)cc1Cl	-	0	0	0	0	0
COc1ccc(-c2csc(NC(=O)CSc3ccc(Br)cc3)n2)c(OC)c1	0	0	16µM	0	18µM	0
CCOC(=O)/C(=N/O)C1=NC(C)(C)Cc2cc(C)c(C)cc21	0	-71.7	0	0	0	0
Cc1onc(-c2ccccc2Cl)c1C(=O)NCc1nc(-c2ccccc2)no1	0	0	9.2µM	0	9.2µM	0
OC[C@@H]1CN(CCNc2ccccc2)C[C@H](n2cnc3c(NCc4ccncc4)ncnc32)O1	-	0	0	0	0	0
O=C(O)C(Oc1ccc(Cl)cc1)c1ccc(Cl)cc1 (configuration not stated)	-	0	0	0	0	0
O=C(NC(=S)Nc1ccccc1)c1ccc(-c2ccccc2)cc1	0	0	18µM	0	?	0
O=C(CCCC1=NS(=O)(=O)c2ccccc2N1)N1CCN(c2ccccc2)CC1	0	0	?	0	?	0
CC1CCC(NC(=O)c2ccc3c(c2)S(=O)(=O)c2ccccc2C3=O)CC1 (configuration not stated)	-	0	15µM	0	?	0
Nn1c(Nc2ccccc2)nc2sc3c(c2c1=O)CCC3	0	0	2.9µM	0	1µM	0
COC(=O)c1ccc(C(=O)OC)c(NC(=O)c2c(-c3ccccc3)noc2C)c1	-	-	6.5µM	0	6.5µM	0
COc1ccc(N2CCN(C3C(=O)Nc4ccccc4-n4nnnc43)CC2)cc1 (configuration not stated)	-	0	0	-	0	-
CC(=O)NCCNc1nc(NCC2CC2)nc2cc(-c3ccccc3)sc12	-	-	?	?	?	0
O=C1/C(=C/c2cccnc2)SC(=S)N1CC1CCCO1 (configuration not stated)	0	-103	?	0	0	0
CCCOc1ccccc1OCC(=O)Nc1ccc(S(=O)(=O)N2CCCC2)cc1	0	0	16µM	0	?	0
NC(=O)C1(N2CCCCC2)CCN(C(=O)Nc2ccc(Cl)c(Cl)c2)CC1	0	-	?	-	0	0
CN(C)C(CNC(=O)c1cc(S(=O)(=O)N(C)c2ccccc2)ccc1Cl)c1cccs1 (configuration not stated)	0	0	6.5µM	0	5.8µM	0
Cn1c(SCc2cccc([N+](=O)[O-])c2)nc2ccccc2c1=O	0	0	12µM	?	16µM	0

Screening results from PubChem.
